Survival data for 87 molecules are collected here from PubChem BioAssay AID463173 (ICCB-Longwood Screening Facility, Harvard Medical School, 2010).

In all, about 52,000 compounds went through this assay and about 4,300 (8.3%) were called active. Rule as the data show it: active = survival mostly below about 52% (no sharp cut-off); inactive = mostly above about 56%. Many of the other results were omitted from the sample, so actives are more common in it than they were.

The assay has as its system DeltatarO mutant. In words: growth inhibition of S. aureus wild type versus tarO mutant, primary screen, teichoic acid synthesis inhibitors, RN4220, OD600 (AID 463173). The conditions noted are these: OD600, 18 h, hits give low values, screened at 18.75 µg/mL (by protocol).
Take `Cc1ccc(-n2c(SCc3nc(-c4ccc(Cl)cc4)no3)nnc2-c2ccncc2)cc1`: the survival is 37% (active).
Consider `CCCC1=Nc2cc(C(=O)NCCc3ccc(OC)cc3OC)ccc2Sc2ccccc21`, for which the survival is 99% (inactive).
Turning to `Cc1cc(C)cc(NC(=O)Cn2nnc(C(=O)Nc3cc(C)cc(C)c3)c2N)c1`, the survival is 74% (inactive).
Take `CCc1ccc(-n2c(=O)c3cccnc3n2CC(=O)N(CC)c2cccc(C)c2)cc1`: the survival is 94% (inactive).
For the molecule `CCOC(=O)c1ccc(NC(=O)c2noc3c2CCCC3)cc1`, the survival was 0% (active).
The figure for `COc1ccc(-c2[nH]c(-c3ccccc3)nc2SCC(=O)NC2CCCC2)cc1` is 67% (inactive); for `COc1ccccc1N1CCN(S(=O)(=O)c2ccc(-c3coc(C)n3)cc2)CC1` it is 71% (inactive).
Consider `O=C(CC1COc2ccccc2O1)NCCc1ccccc1` (configuration not stated), for which the survival is 87% (inactive).
Turning to `CCOC(=O)c1ccc(CN(Cc2ccc(C)cc2)S(=O)(=O)c2ccc(NC(C)=O)cc2)cc1`, the survival is 73% (inactive).
For `COc1ccc(-n2c(SCC(=O)Nc3nnc(C)s3)nc3c([nH]c4ccccc43)c2=O)cc1`, the survival is 83% (inactive).
For the molecule `CCc1ccc2nc(SCC(=O)N3CC(=O)Nc4ccccc43)c(C#N)cc2c1`, the survival was 107% (inactive).
As for `Cc1c(-c2nc(-c3ccccc3)no2)nnn1-c1cccc(C(F)(F)F)c1`, the survival was 80% (inactive).
The figure for `CCOc1ccc(-c2nc(Cn3ccn4nc(-c5ccc(OCC)c(Cl)c5)cc4c3=O)c(C)o2)cc1` is 96% (inactive).
With `COc1ccc(NC(=O)c2cc(S(=O)(=O)N3CCCCC3)cn2C)cc1Cl`, the survival was 78% (inactive).
As to `CCOC(=O)CCN(c1ccccc1)S(=O)(=O)c1ccc2[nH]c(=O)ccc2c1`, the survival is 95% (inactive).
In the case of `CCn1nnc2cc(C(=O)Nc3ccc(OC)cc3)ccc21` it was 102% (inactive); in that of `COc1ccccc1OCC(=O)Nc1nc2c(s1)CC(C)CC2` (configuration not stated), 69% (inactive); in that of `O=C(Nc1cc(F)ccc1F)c1cnn2c(C(F)F)cc(-c3ccccc3)nc12`, 130% (inactive).
With `O=C(CN1CCCN(Cc2ccccc2Cl)S1(=O)=O)Nc1ccc2c(c1)OCCO2`, the survival was 67% (inactive).
In the case of `O=C(Nc1nnc(S(=O)(=O)Nc2ccccc2)s1)c1ccccc1Cl`, the survival was 52% (inactive).
Turning to `O=C(Nc1cccc(Cl)c1Cl)c1cc(S(=O)(=O)N2CCCCC2)ccc1F`, the survival is 72% (inactive).
Regarding `CC(C)Sc1nc2sc3c(c2c(=O)n1Cc1ccccc1)CCCC3`, the survival was 13% (active).
The figure for `CCN(CC)N=Nc1ccc(S(=O)(=O)N=C(C)O)cc1` is 87% (inactive); for `Cc1ccc(C)c(-n2c3nc(=O)[nH]c(=O)c-3cc3c(C)nn(-c4ccccc4)c32)c1` it is 92% (inactive); for `Cc1ccc(-c2nc3sc(CCNS(=O)(=O)c4cc(F)ccc4F)c(C)n3n2)cc1` it is -2% (active).
For `Cc1cc(NC(=O)c2cccnc2)cc(-c2nc3cc(Cl)ccc3o2)c1O`, the survival was 140% (inactive).
Turning to `CCN(CC)CCN(C(=O)c1ccco1)c1nc2c(C)c(C)ccc2s1`, the survival is 77% (inactive).
The figure for `Cc1ccc(NC(=O)CC2Nc3ccccc3NC2=O)cc1C` (configuration not stated) is 58% (inactive); for `CCOc1ccc(CCNC(=O)Cn2nc(C)c3c(C)n(-c4ccccc4)nc3c2=O)cc1OCC` it is 25% (active); for `CCn1cc(C(=O)NCc2ccc(Cl)cc2)c(=O)c2cc(S(=O)(=O)N(C)C3CCCCC3)ccc21` it is 70% (inactive).
`CCC(Sc1nnc(-c2ccc(F)cc2)c(-c2ccc(F)cc2)n1)C(=O)NC1CCCC1` (configuration not stated): the survival is 75% (inactive).
`COc1ccc(Cl)cc1NC(=O)c1ccc(CN2C(=O)CCn3nc(C)cc32)cc1`: the survival is 66% (inactive).
`O=C(Cn1c(=O)oc2cc(S(=O)(=O)N3CCCC3)ccc21)NCc1ccc(F)cc1`: the survival is 114% (inactive).
Consider `O=C(CCn1c(=O)c2sccc2n(Cc2ccccc2F)c1=O)NCc1ccc2c(c1)OCO2`, for which the survival was 84% (active).
Take `Cc1cc(C)c(NC(=O)Cn2nnc(S(=O)(=O)c3ccc(C)c(C)c3)c2N)c(C)c1`: the survival is 96% (inactive).
Regarding `CCOC(=O)c1ccc(NC(=O)Cc2ccc(-n3c(CC)nc4cccnc43)cc2)cc1`, the survival is 68% (inactive).
Consider `Cc1cccn2c(=O)cc(COc3ccc(NC(=O)c4cccc(F)c4)cc3)nc12`, for which the survival was 17% (active).
`Cc1nc2nc(C(F)(F)F)[nH]c2cc1Br`: the survival is 4% (active).
In the case of `CCOc1ccc(C2C(C(N)=O)=C(C)Nc3nc(-c4ccc(OC)cc4)nn32)cc1` (configuration not stated) it was 87% (inactive); in that of `CCCSc1nnc2c(n1)OC(c1cccs1)Nc1ccc(Br)cc1-2` (configuration not stated), 30% (active); in that of `COc1cc(/C=C/c2nc(C#N)c(N3CCCCCC3)o2)cc(OC)c1OC`, 85% (inactive).
As for `C=C(C)Cn1c(SCC(=O)c2ccc(Br)cc2)nc2sc3c(c2c1=O)CCCC3`, the survival is 50% (inactive).
Take `COc1cccc(NS(=O)(=O)c2ccc3[nH]cc(C(=O)N(C)C4CCCCC4)c(=O)c3c2)c1`: the survival was 98% (inactive).
As for `O=S(=O)(Nc1cccc(-c2ccc(N3CCCCC3)nn2)c1)c1cccc(F)c1`, the survival was 91% (inactive).
In the case of `CC(C)CN(c1ccccc1)S(=O)(=O)c1nnc(NC(=O)c2ccco2)s1` it was 31% (active).
In the case of `Cc1cccc(Cn2nnc3c(=O)[nH]c(C4CCCN(C(=O)c5ccccc5Cl)C4)nc32)c1` (configuration not stated) it was 71% (inactive); in that of `Cc1cccc(NC(=O)CSc2nc(-c3ccccc3Cl)nc3c2Cc2c(CO)cnc(C)c2O3)c1C`, 117% (inactive); in that of `CCC(=O)N1CCc2cc(S(=O)(=O)NC(CC(C)C)C(=O)NCc3ccc(F)cc3)ccc21` (configuration not stated), 80% (inactive).
In the case of `Cc1ccc2cc(CN(Cc3cccnc3)C(=O)c3cccnc3)c(=O)[nH]c2c1` it was 106% (inactive).
`COc1ccccc1-c1noc(CSc2nc3ccc(C)cc3[nH]2)n1`: the survival is 102% (inactive).
The figure for `CCc1nc2ccc(C(=O)N3CCN(c4cccc(OC)c4)CC3)cc2nc1CC` is 83% (inactive).
With `Cc1ccc(NC(=O)Cn2c(=O)n(Cc3ccc(F)cc3)c(=O)c3cccnc32)cc1C`, the survival was 91% (inactive).
In the case of `CCc1ccc(NC(=O)Cn2c(=O)n(CCC(=O)NCc3ccc4c(c3)OCO4)c(=O)c3ccccc32)cc1`, the survival is 91% (inactive).
As to `COc1ccc(NC(=O)C2CCC(CNS(=O)(=O)c3ccc4c(c3)C(C)(C)C(=O)N4C)CC2)cc1` (configuration not stated), the survival was 54% (inactive).
The figure for `Cc1nn(CC(=O)NCc2ccccc2Br)c(=O)c2cc3occc3n12` is 132% (inactive); for `COc1ccc(CNC(=O)CCCCCn2c(=O)[nH]c3ccccc3c2=O)cc1` it is 86% (inactive); for `O=C(COc1ccc(F)cc1)Nc1nnc(S(=O)(=O)N2CCCC2)s1` it is 39% (active).
For `O=C(CNS(=O)(=O)c1cccs1)N1CCN(c2cccc(C(F)(F)F)c2)CC1`, the survival was 83% (inactive).
The figure for `CCc1ccc(NC(=O)c2cc(=O)c3ccc(C)c(C)c3o2)cc1` is 91% (inactive); for `CS(=O)(=O)N1CCc2cc(C(=O)Nc3ccc(C(F)(F)F)cc3)ccc21` it is 76% (inactive); for `CS(=O)(=O)N1CCC(N2CCN(Cc3ccccc3)C(=O)C2=O)CC1` it is 91% (inactive).
Regarding `COc1cccc(OCc2nc3ccccc3n2CCOc2ccccc2C)c1`, the survival is 38% (active).
For the molecule `O=C(Cn1cc(SCc2ccc(C(F)(F)F)cc2)c2ccccc21)N1CCOCC1`, the survival was 85% (inactive).
Turning to `O=C(Nc1ccccc1C(F)(F)F)N1CCC2(CC1)Oc1ccccc1C(=O)N2Cc1ccccc1F`, the survival was 67% (inactive).
For the molecule `CCOC(=O)c1[nH]c2ccccc2c1NC(=O)c1ccc(Br)cc1`, the survival was 95% (inactive).
For the molecule `COC(=O)c1ccc(Cn2nc(-c3ccc(C)c(C)c3)ccc2=O)cc1`, the survival is 67% (inactive).
For `Cc1cc(C)c(S(=O)(=O)NCC(c2ccco2)S(=O)(=O)c2cccs2)c(C)c1` (configuration not stated), the survival was 25% (active).
For the molecule `COC(=O)c1sc(-c2ccccc2)cc1NC(=O)Nc1ccccc1Cl`, the survival is 43% (inactive).
Regarding `Cc1ccc(-n2nc(C)c3c(C(=O)NCc4ccc(F)cc4)cc(C)nc32)cc1`, the survival is 83% (inactive).
For `COc1ccccc1-n1c(SCC(=O)Nc2ccc(C)cc2)nc(O)cc1=O`, the survival was 61% (inactive).
`CCOC(=O)c1ccc(-c2ccc(/C=C(\C#N)C(=O)Nc3ccc(OCC)cc3)o2)cc1`: the survival is 60% (inactive).
With `CCOc1ccccc1NC(=O)c1cnn2c(C(F)F)cc(-c3ccccc3)nc12`, the survival is 58% (active).
In the case of `Cn1cc(-c2cc3n(n2)CCC(=O)N3CCCC(=O)Nc2ccccc2F)c2ccccc21` it was 134% (inactive).
Regarding `COc1ccc(-n2ccnc(NCc3ccccc3OC)c2=O)cc1`, the survival is 89% (inactive).
Take `Cc1ccc2c(c1)C(C)(c1ccccc1)CC(C)(C)N2C(=O)c1ccc(F)cc1` (configuration not stated): the survival was -4% (active).
As to `Cc1ccc(-c2nnc3c4ccccc4c(-c4ccccc4)nn23)cc1`, the survival was 134% (inactive).
In the case of `Cc1ccc(S(=O)(=O)c2nc(-c3cccs3)oc2N2CCCCC2)cc1`, the survival is 39% (active).
The figure for `CCCOc1ccc(NC(=O)CC2C(=O)N(c3ccc(C)cc3)C(=O)N2C2CCCC2)cc1` (configuration not stated) is 67% (inactive); for `COc1ccc(-c2noc(CCC(=O)N(C)c3ccccc3C)n2)cc1` it is 80% (inactive); for `O=C(NCCc1nc2ccccc2n1Cc1ccccc1)c1ccco1` it is 113% (inactive).
With `Cn1c(=O)c2c(nc(SCC(=O)Nc3ccc(F)c(F)c3)n2Cc2ccccc2F)n(C)c1=O`, the survival was 111% (inactive).
As for `Cc1ccccc1CSc1cn(CC(=O)N2CCCCC2)c2ccccc12`, the survival is 71% (active).
In the case of `COc1ccc(OC)c(CCNC(=O)c2ccc3c(c2)c(C)c(C)n3Cc2ccccc2)c1` it was 79% (inactive); in that of `O=S(=O)(c1ccc2oc(-c3cccnc3)nc2c1)c1ccc2oc(-c3cccnc3)nc2c1`, 64% (inactive); in that of `CN(C)CCN(Cc1ccccc1)S(=O)(=O)c1ccc(-c2cc(C(F)(F)F)on2)s1`, 87% (inactive).
`CCN(Cc1ccccc1)S(=O)(=O)c1ccc(F)c(C(=O)Nc2ccc(C(C)C)cc2)c1`: the survival was 101% (inactive).
Turning to `Cc1cc(OCCn2c(C3CC(=O)N(Cc4ccc(F)cc4)C3)nc3ccccc32)ccc1Cl` (configuration not stated), the survival is 1% (active).
